# TRPM1 prom inh – MITF TRPM1 promoter inhibition in SK-MEL-5 cells; SK-MEL-5 TRPM1 promoter luciferase, 24 h; inhibition, % at 12.5 µM; 330,000 tested, 0.83% active; AID 488899;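 active = mean inhibition across replicates of 60% or more, whatever share of single replicates reaches that level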
# KKLEB cytotox – reduces viability of KKLEB cystic fibrosis airway cells. KKLEB CF airway cells viability, ATPlite luminescence, overnight; hits give low values; cells stimulated with P. aeruginosa culture filtrate. activity change (cytotoxicity), % at 5 µM. 360,000 tested, 0.36% active. AID 602141;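 active = corrected activity change at or below -50% at 5 µM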
# CF NFkB block – cystic fibrosis NF-kB activation inhibition; KKLEB NF-kB-GFP reporter, PAF-induced, GFP fluorescence overnight; inhibition, % at 5 µM; 360,000 tested, 0.86% active; AID 588850;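 active = at least 50% inhibition at 5 µM, scaled per plate between neutral and stimulator controls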;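 also: PAF is a Pseudomonas aeruginosa culture filtrate used as stimulus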
# LMP1 NFkB inh – inhibitors of Epstein-Barr LMP1-induced NF-kappaB reporter; LMP1-induced NF-kappaB luciferase reporter cells, luminescence; inhibition, % at 12.5 µM; 350,000 tested, 0.69% active; in the data active = inhibition above about 41%
# Peg3 prom inh – reduces Peg3 promoter-driven luciferase expression in HeLa | HeLa PEG-Prom luciferase reporter, luminescence, overnight | inhibition, % at 20 µM | 360,000 tested, 1.7% active;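 active = inhibition of at least 50% at 20 µM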
# Shn3 inh set2 – reduces Shn3 3'UTR luciferase signal in osteoblasts. 360,000 tested, 0.52% active. inhibition, % at 12.5 µM. AID 588674. Clone20 osteoblast Shn3 3'UTR firefly luciferase, 24 h;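 active = mean inhibition of at least 75% with every replicate also reaching 75%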
# Hits are given with their value; n = inactive; x = not tested or not shown. Only some compounds are listed: those with a hit (about 2.9% of all), similar ones and a draw of the others.
SMILES,TRPM1 prom inh,KKLEB cytotox,CF NFkB block,LMP1 NFkB inh,Peg3 prom inh,Shn3 inh set2
CCN1CCN(c2ccc(S(=O)(=O)N3CCCCC3)cc2NC(=O)c2ccc([N+](=O)[O-])o2)CC1,95,n,n,n,n,n
C=C1C(=O)[C@@]23[C@H](O)C[C@@H]4C(C)(C)CC[C@H](O)[C@@]4(C)[C@@H]2CC[C@@H]1[C@H]3O,93,n,95,94,102,98
O=C(N/N=C/c1ccco1)c1cc(-c2ccccc2)nc2ccccc12,n,n,n,n,n,n
O=S(=O)(Nc1ccc(NS(=O)(=O)c2ccccc2)c2ccccc12)c1ccccc1,x,n,n,n,n,n
CC(NC(=O)COC(=O)c1cc(NS(=O)(=O)c2ccc(Cl)c([N+](=O)[O-])c2)ccc1O)C1CC2CCC1C2 (stereo not drawn),n,n,n,n,95.7,n
CC(C)NC(=O)CN1C(=O)c2ccccc2S1(=O)=O,n,n,n,n,n,n
COc1ccc2sc(-c3ccc(N(C)C)cc3)c(C#Cc3cncn3C)c2c1,n,n,n,n,n,n
CCn1c(C)cc(C(=O)CN2C(=O)c3ccccc3S2(=O)=O)c1C,68.3,n,n,73.1,80.0,n
CCOC(=O)c1cnc(-n2nc(C)cc2C)nc1NNc1nc(-c2ccccc2)cc(-c2ccccc2)n1,61.7,n,n,75.5,n,92.4
Cc1cc(C)c(C#N)c(SCc2ccc(F)cc2)n1,n,n,n,n,n,n
COC(=O)[C@@]12CCCCN1[C@H](c1ccc(-c3cc(C(C)=O)cs3)cc1)[C@H]1C(=O)N(C)C(=O)[C@H]12,n,n,n,n,73.5,n
CC(C)CN(C(=O)COC(=O)c1cnc(Cl)c(Cl)c1)c1c(N)n(Cc2ccccc2)c(=O)[nH]c1=O,n,n,n,n,85,n
CC(=O)[C@@]1(O)C(C)CC2C3C=C(C)C4=Cc5c(cnn5-c5ccccc5)C[C@]4(C)C3C(O)C[C@@]21C (stereo partly drawn),n,n,87.9,n,64.3,n
O=C(N/N=C/c1ccccn1)c1cc(-c2ccc(Br)cc2)nc2ccccc12,66.5,n,n,n,75.2,n
CCN(CC)c1ccc(/C=N/NC(=O)c2cccc(S(=O)(=O)Nc3ccccc3OC)c2)cc1,n,n,n,n,n,n
Oc1c(CN2CCN(c3ccccc3)CC2)cc(Br)c2cccnc12,87,n,n,59,n,92
COc1ccc(NC(=O)CN(C)C(=O)c2cc(-c3ccncc3)nc3ccccc23)cc1,n,n,n,n,n,n
CC(C)NC(=O)C1(C)CCN1C(=O)c1ccccc1Oc1ccccc1 (stereo not drawn),x,n,n,x,n,n
Cc1nc(NCc2ccco2)c2c(C)c(C)sc2n1,n,n,n,n,88,n
O=C(Nc1ccc2c(c1)OCCO2)C(c1cc2ccccc2o1)N1CCN(C/C=C/c2ccccc2)CC1 (stereo not drawn),x,n,n,x,n,n
C=C1CC(COc2cc(=O)oc3ccccc23)(c2ccccc2)OC1=O (stereo not drawn),94.1,-104.3,97.8,67.0,105.5,97.3
CC(=O)c1sc(NC(=O)C2(F)C(F)(F)C(F)(F)C(F)(F)C(F)(F)C2(F)F)nc1C,n,-52,65,n,n,n
COc1cccc(S(=O)(=O)N(C)C[C@@H]2OCc3cnnn3CCCC(=O)N([C@@H](C)CO)C[C@H]2C)c1,x,n,n,n,n,n
NC(=O)C1CC2(C1)CC(C(N)=O)C2 (stereo not drawn),x,n,n,x,n,n
CCOC(=O)N1CCN(S(=O)(=O)c2ccc(C(=O)NNc3nc4c(C)cccc4s3)cc2)CC1,n,n,n,92,n,n
SMILES,TRPM1 prom inh,KKLEB cytotox,CF NFkB block,LMP1 NFkB inh,Peg3 prom inh,Shn3 inh set2
COc1ccc(OC)c(CN2CCN(C(=O)c3ccc(C)c(S(=O)(=O)Nc4ccccc4OC)c3)CC2)c1,n,n,n,n,n,n
CC(C)N(Cc1ccccc1)C(=O)COC(=O)c1cnc(Cl)c(Cl)c1,n,n,n,n,83,n
Cc1cccc(NC(=O)CN2CCN(CC(=O)Nc3cccc(C)c3)CC2)c1,n,-55,n,n,n,n
CC1=NOC(=O)/C1=C\c1ccc(-c2cc(Cl)ccc2Cl)o1,99,n,66,n,101,94
CCCC(=O)NC(c1cccs1)c1cc([N+](=O)[O-])c2cccnc2c1O (stereo not drawn),n,n,n,n,54,n
COc1cccc(C(NC(C)=O)c2nc(-c3cccnc3)cs2)c1 (stereo not drawn),x,n,n,x,n,n
COc1ccc(C(=O)Nc2ccc3[nH]c(-c4cccc(OC)c4)cc(=O)c3c2)cc1,n,n,50,n,n,n
Cc1ccnc(NC(=O)c2cccc(NC(=O)c3ccc(Cl)c(Cl)c3)c2)c1,n,n,n,86.0,n,n
COc1ccc(NC(=O)CCS(=O)(=O)c2ccc3c(c2)CCN3C(C)=O)cc1,n,n,n,58,n,n
Cc1cc(N=Cc2c(O)n(-c3ccc4c(c3)OCO4)c(=O)c3ccccc23)ccn1,75,n,n,n,n,n
O=C(NCc1cccnc1)c1ccc(-c2ccc(Cl)cc2)o1,n,n,n,n,n,n
O=C(NC(c1ccc(-c2ccccc2)cc1)c1cnccn1)C1CCN(CCN2C(=O)c3ccccc3C2=O)CC1 (stereo not drawn),x,n,n,x,n,n
COc1ccc([N+](=O)[O-])cc1NC(=S)NC(NC(=O)C(c1ccccc1)c1ccccc1)C(Cl)(Cl)Cl (stereo not drawn),n,n,n,n,50.4,n
CN(C)CCNC(=O)c1ccccc1,n,n,n,n,n,n
O=C(CC1SC(=Nc2ccc(OC(F)F)cc2)N(CCN2CCOCC2)C1=O)Nc1ccc(F)cc1F (stereo not drawn),n,n,n,n,n,n
Cc1ccc(C23CC4CC(CC(C(N)=O)(C4)C2)C3)cc1,n,n,n,n,n,n
O=C1C(Cl)=C(NC(=O)c2ccccc2)C(=O)C(Cl)=C1NC(=O)c1ccccc1,n,n,52,n,103,n
CC1CCCCC1NC(=O)c1cc(Cl)nc2ccccc12 (stereo not drawn),x,n,n,n,n,n
CCn1c2ccccc2c2cc(/C=C(/C#N)C(N)=S)ccc21,n,n,n,85.3,n,n
O=C(c1ccccc1)N1CCN(c2ncnc3sc4c(c23)CCC4)CC1,n,n,n,n,n,85
C/C(=N\NC(=O)c1ccccc1NC(=O)c1ccc(Cl)cc1)c1ccncc1,n,n,n,54.2,63.9,n
Cc1onc(-c2ccccc2)c1C(=O)N1CCCC(C)(C(=O)NS(=O)(=O)C2CC2)C1 (stereo not drawn),x,n,n,x,n,n
CCCCOc1ccc(-c2cc(C(=O)NNC(=S)NCC)c3ccccc3n2)cc1,n,-89.3,67.3,n,n,n
C=C1CCC2C(C)(C)[C@H](O)CC[C@@]2(C)[C@@H]1COc1cc(=O)oc2ccccc12 (stereo partly drawn),n,n,n,n,n,n
COc1cccc(O)c1CN1CCC(C(=O)Nc2ccc(Oc3cccnc3)cc2)CC1,n,n,n,n,n,n
O=C(NCc1ccc(Cl)nc1)c1ccc2nc([C@@H]3O[C@H](CO)[C@H](O)[C@H](O)[C@H]3O)[nH]c2c1,x,n,n,x,n,n
COc1cccc(Cn2nc3c4cc(F)ccc4n(Cc4ccc(F)cc4)cc-3c2=O)c1,n,n,n,n,n,n
COc1cccc(C(=O)C(CCC#N)c2ccccc2)c1 (stereo not drawn),x,n,n,n,n,n

# Source: PubChem
